# Measurements published in PubChem BioAssay (Tox21).
# Where “and” joins values, the source holds several entries; their conditions need not be identical. Equal entries are not always repeated. Results filed as inconclusive are left out. A call without a number means that no potency is given here. A structure can be active in one record and inactive in another. Calls of active or inactive are those of the source. Unless noted, calls come from the whole dose curve; as a rule, active = well fitted curve in the direction sought with a large enough effect in the repeat runs; inconclusive = weak or mixed curves; inactive = no such curve, though single readings can be large; an effect the other way counts as inactive or inconclusive. Residues, ends and D or L forms follow the SMILES beside them.
# Tests used:
# [1] = molecular target: Retinoic acid receptor RXR-alpha (Homo sapiens) (UniProt P19793); assay: qHTS assay to identify small molecule agonists of the RXR signaling pathway (AID 1159527; calls by dose curve; note: nearly all actives have a fitted effect of over 35% in size; note: potency is the fitted concentration of half-maximal effect)
# Chain of Retinoic acid receptor RXR-alpha (Homo sapiens) (P19793 whole entry, looked up): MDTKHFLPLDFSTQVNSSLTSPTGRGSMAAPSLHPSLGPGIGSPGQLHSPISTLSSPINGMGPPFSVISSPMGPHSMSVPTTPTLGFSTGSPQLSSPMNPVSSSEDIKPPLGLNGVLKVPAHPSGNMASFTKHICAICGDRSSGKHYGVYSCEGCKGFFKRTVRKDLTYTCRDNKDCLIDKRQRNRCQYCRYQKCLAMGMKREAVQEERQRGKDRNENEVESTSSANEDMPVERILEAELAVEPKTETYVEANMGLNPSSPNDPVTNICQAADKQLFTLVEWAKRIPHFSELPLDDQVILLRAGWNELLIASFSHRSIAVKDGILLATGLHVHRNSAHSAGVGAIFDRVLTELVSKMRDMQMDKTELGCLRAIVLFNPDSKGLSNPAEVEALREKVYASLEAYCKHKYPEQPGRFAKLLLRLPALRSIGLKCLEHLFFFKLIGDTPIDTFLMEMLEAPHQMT
# Outline: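 GeneBLAzer RXR-alpha-UAS-bla HEK 293T cells in 2% charcoal-stripped FBS medium were exposed to compounds for 16 hr at 37 C in agonist mode. Beta-lactamase reporter read as 460/530 nm FRET ratio after 2 hr substrate loading.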
# [2] = qHTS assay to identify small molecule agonists of the RXR signaling pathway - cell viability counter screen (AID 1159529); note: series mostly up to about 77 µM; nearly all actives have a fitted effect of over 50% in size
# Outline: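 RXR-alpha-UAS-bla HEK 293T cells in medium with 2% charcoal-stripped FBS were pre-incubated 5 hr, then compound-treated 16 hr at 37 C. Viability was read by CellTiter-Glo luminescence in the same wells as the beta-lactamase assay, with tetraoctyl ammonium bromide as positive control.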
# [3] = qHTS assay to identify small molecule antagonists of the retinoid acid receptor (RAR) signaling pathway - cell viability counter screen (AID 1159551); note: nearly all actives have a fitted effect of over 35% in size
# Outline: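 Cells (C3RL4) are plated, incubated overnight, dosed with compound in DMSO, then given retinol at 1 uM final. After 6 h at 37 C, CellTiter-Glo is added and luminescence read following 30 min at room temperature.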
# [4] = qHTS assay to identify small molecule antagonists of the retinoic acid receptor (RAR) signaling pathway (AID 1159552; note: nearly all actives have a fitted effect of over 50% in size)
# Outline: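 Retinol signaling pathway inhibitors screened in C3RL4 RARE-luciferase reporter cells seeded overnight at 37 C, then compounds added with 1 uM (final) retinol as pathway substrate. After 6 hr at 37 C, luciferase luminescence read after 30 min at room temperature.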
# [5] = qHTS assay to identify small molecule agonists of the retinoic acid receptor (RAR) signaling pathway (AID 1159553)
# Outline: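 Seed C3RL4 reporter cells at 1,000 per well and incubate overnight at 37 C. Add compounds in DMSO, incubate 6 hr. Add luciferase reagent, wait 30 min at room temperature, read luminescence.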
# [6] = qHTS assay to identify small molecule antagonists of the estrogen related receptor (ERR) signaling pathway - cell viability counter screen (AID 1224818); note: series mostly up to about 46 µM
# Outline: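 ERR cells, 2,000/well; 6 h settle at 37 C/5% CO2; compound pin transfer (DMSO); 17.5 h at 37 C; CellTiter-Fluor, 30 min, fluorescence read.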
# [7] = qHTS assay to identify small molecule antagonists of the estrogen related receptor (ERR) signaling pathway (AID 1224819;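 note: luminescence from an ERR-driven luciferase reporter measured with One-Glo reagent; series mostly up to about 46 µM; nearly all actives have a fitted effect of over 50% in size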)
# Outline: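 qHTS in ERR cells, 2,000/well, 1536 format. Cpd (DMSO) added after 6 h settle, 18 h 37 C. One-Glo luminescence, 30 min RT.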
# [8] = qHTS assay to identify small molecule agonists of the estrogen related receptor (ERR) signaling pathway (AID 1224820)
# Outline: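 Luminescence readout (One-Glo, 30 min RT) from NTP-supplied ERR cell line exposed to compounds for 18 h at 37 C. Cells seeded 2,000 per well and pre-incubated 6 h before pin-tool compound transfer.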
# [9] = qHTS assay to identify small molecule antagonists of the estrogen related receptor signaling pathway with the pleiotropic PPARgamma coactivator (PGC) cell viability counter screen (AID 1224822;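 note: series mostly up to about 46 µM; viability read after 17.5 h compound exposure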)
# Outline: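 Multiplexed viability counter screen run in PGC/ERR cells treated with compounds for 17.5 h at 37 C; live-cell protease signal measured by CellTiter-Fluor fluorescence.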
# [10] = qHTS assay to identify small molecule agonists of the estrogen related receptor signaling pathway with the pleiotropic PPARgamma coactivator (PGC) (AID 1224823)
# Outline: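 Luminescence readout (One-Glo, 30 min RT) from PGC/ERR cell line treated 18 h at 37 C with pin-tool-delivered DMSO compound solutions; cells plated 6 h before dosing. Quantitative HTS format.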
# [11] = qHTS assay to identify small molecule antagonists of the estrogen related receptor (ERR) signaling pathway from Tox21 library - cell viability counter screen (AID 1224834); note: nearly all actives have a fitted effect of over 30% in size; note: potency is the fitted concentration of half-maximal effect
# Outline: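 ERR cells, 2,000/well; 6 h settle at 37 C/5% CO2; pin-tool compound transfer in DMSO; 17.5 h at 37 C; CellTiter-Fluor, 30 min; fluorescence intensity.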
# [12] = molecular target: Luciferin 4-monooxygenase (Photinus pyralis) (UniProt P08659); assay: qHTS assay to identify small molecule inhibitors of firefly luciferase (AID 1224835); note: series mostly up to about 120 µM; nearly all actives have a fitted effect of over 25% in size
# Chain of Luciferin 4-monooxygenase (Photinus pyralis) (P08659 whole entry, looked up): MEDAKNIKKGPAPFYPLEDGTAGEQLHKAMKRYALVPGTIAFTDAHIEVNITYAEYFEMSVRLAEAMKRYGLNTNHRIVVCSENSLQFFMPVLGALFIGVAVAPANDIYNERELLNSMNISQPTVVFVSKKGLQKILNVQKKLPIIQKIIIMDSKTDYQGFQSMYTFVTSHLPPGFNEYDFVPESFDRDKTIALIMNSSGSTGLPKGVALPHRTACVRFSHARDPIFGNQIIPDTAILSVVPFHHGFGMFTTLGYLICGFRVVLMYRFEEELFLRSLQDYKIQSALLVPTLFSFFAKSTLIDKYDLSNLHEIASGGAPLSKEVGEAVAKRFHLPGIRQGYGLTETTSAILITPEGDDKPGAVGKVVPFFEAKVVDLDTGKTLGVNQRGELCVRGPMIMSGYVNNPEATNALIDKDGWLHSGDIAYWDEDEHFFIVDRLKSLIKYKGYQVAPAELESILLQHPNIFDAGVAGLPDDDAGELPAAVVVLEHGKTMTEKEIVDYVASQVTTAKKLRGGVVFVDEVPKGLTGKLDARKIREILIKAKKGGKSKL
# Outline: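 Biochemical qHTS: compounds run as interplate titrations against purified firefly enzyme, with D-luciferin and ATP each at its KM concentration. Light output recorded by CCD imaging.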
# [13] = qHTS assay to identify small molecule agonists of the constitutive androstane receptor (CAR) signaling pathway - cell viability counter screen (AID 1224836); note: nearly all actives have a fitted effect of over 45% in size; note: potency is the fitted concentration of half-maximal effect
# Outline: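 HepG2 cells stably carrying hCAR and a CYP2B6-2.2kb reporter; 15-concentration compounds plus PK11195 (final 0.75 uM), 23 hr at 37 C/5% CO2. Viability read by CellTiter-Fluor fluorescence.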
# [14] = qHTS assay to identify small molecule antagonists of the constitutive androstane receptor (CAR) signaling pathway - cell viability counter screen (AID 1224837); note: nearly all actives have a fitted effect of over 45% in size; note: potency is the fitted concentration of half-maximal effect
# Outline: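 Viability was measured with CellTiter-Fluor in a HepG2 line carrying stably transfected hCAR and a CYP2B6-2.2kb construct. Cells were exposed for 23 hr at 37 C to 15 compound concentrations with 50 nM CITCO as agonist.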
# [15] = molecular target: Nuclear receptor subfamily 1 group I member 3 (Homo sapiens) (UniProt Q14994); assay: qHTS assay to identify small molecule antagonists of the constitutive androstane receptor (CAR) signaling pathway (AID 1224838);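 note: HepG2 cells stably expressing hCAR with CYP2B6 luciferase reporter stimulated by CITCO; nearly all actives have a fitted effect of over 40% in size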
# Chain of Nuclear receptor subfamily 1 group I member 3 (Homo sapiens) (Q14994 whole entry, looked up): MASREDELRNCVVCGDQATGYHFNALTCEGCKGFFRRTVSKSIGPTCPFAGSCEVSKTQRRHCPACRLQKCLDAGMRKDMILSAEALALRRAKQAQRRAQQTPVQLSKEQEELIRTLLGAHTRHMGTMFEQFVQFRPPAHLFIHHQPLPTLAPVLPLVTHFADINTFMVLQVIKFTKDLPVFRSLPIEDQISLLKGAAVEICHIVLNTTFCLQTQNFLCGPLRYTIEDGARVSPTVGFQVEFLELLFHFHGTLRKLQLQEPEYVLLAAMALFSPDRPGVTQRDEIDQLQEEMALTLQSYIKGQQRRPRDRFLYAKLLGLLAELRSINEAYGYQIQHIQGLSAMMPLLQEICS
# Outline: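 Antagonist mode used CITCO at a final 50 nM to activate CAR in human hepatoma HepG2 cells carrying stable hCAR and a 2.2 kb CYP2B6 promoter-luciferase construct. Compounds were tested at 15 concentrations over 24 h, with luminescence as the end point.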
# [16] = qHTS assay to identify small molecule antagonists of the estrogen related receptor signaling pathway with the pleiotropic PPARgamma coactivator (PGC) from Tox21 10K library - cell viability counter screen (AID 1224840; active = well fitted cell-killing curve with a large enough effect in the repeat runs, not every such curve was filed as active; note: nearly all actives have a fitted effect of over 40% in size; note: potency is the fitted concentration of half-maximal effect)
# Outline: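 Multiplexed viability counter screen in the PGC/ERR cell line: cells treated with DMSO-dissolved compounds for 17.5 hours at 37 C, then viability measured as CellTiter-Fluor fluorescence.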
# [17] = qHTS assay to identify small molecule antagonists of the estrogen related receptor signaling pathway with the pleiotropic PPARgamma coactivator (PGC) from Tox21 10K library (AID 1224841; call rule not given here; note: actives are mostly falling curves and most rising ones were filed inactive; nearly all actives have a fitted effect of over 50% in size; note: potency is the fitted concentration of half-maximal effect)
# Outline: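 Steps: plate 2,000 PGC/ERR cells per well; incubate 6 h at 37 C with 5% CO2; transfer compounds from DMSO stocks by pin tool; incubate 18 h at 37 C; add One-Glo; measure luminescence 30 min later.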
# [18] = qHTS assay to identify small molecule agonists of the estrogen related receptor signaling pathway with the pleiotropic PPARgamma coactivator (PGC) from Tox21 10K library (AID 1224842); note: nearly all actives have a fitted effect of over 15% in size
# Outline: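 PGC/ERR reporter cell line, 2,000 cells per well, incubated 6 h at 37 C before 23 nL compound in DMSO was added. After 18 h at 37 C, One-Glo luminescence read following 30 min at room temperature.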
# [19] = molecular target: Nuclear receptor subfamily 1 group I member 3 (Homo sapiens) (UniProt Q14994); assay: qHTS assay to identify small molecule agonists of the constitutive androstane receptor (CAR) signaling pathway (AID 1224839); note: series mostly up to about 92 µM; nearly all actives have a fitted effect of over 15% in size
# Outline: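 HepG2 cells stably co-transfected with hCAR and a CYP2B6-2.2kb luciferase reporter; compounds at 15 concentrations with 0.75 uM PK11195 present. After 24 hr at 37 C, luciferase read by ONE-Glo luminescence.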
Structure (SMILES),Potency [1],Potency [2],outcome [3],Potency [4],outcome [5],outcome [6],outcome [7],Potency [8],outcome [9],Potency [10],Potency [11],Potency [12],Potency [13],Potency [14],Potency [15],Potency [16],Potency [17],Potency [18],Potency [19]
Cc1ccc(S(=O)(=O)NC(=O)NN2CCCCCC2)cc1,inactive,inactive,inactive,inactive,inactive,inactive,inactive,inactive,inactive,inactive,inactive,inactive,inactive,inactive,inactive,inactive,inactive,inactive,
CC(=O)Nc1nnc(S(N)(=O)=O)s1,inactive,inactive,inactive,inactive,inactive,inactive,,,inactive,,inactive,inactive,inactive,inactive,inactive,inactive,,,inactive
C[C@]12C=CC(=O)C=C1CC[C@@H]1[C@@H]2[C@@H](O)C[C@@]2(C)[C@H]1CC[C@]2(O)C(=O)CO,inactive,inactive,inactive,inactive,inactive,,,,,,inactive,inactive,inactive,inactive,inactive,inactive,,,inactive
Cc1cc(=O)n(-c2ccccc2)n1C,inactive,inactive,inactive,inactive,inactive,,,,,,inactive,inactive,inactive,inactive,inactive,inactive,inactive,inactive,inactive
Cc1cn([C@H]2C[C@H](N=[N+]=[N-])[C@@H](CO)O2)c(=O)[nH]c1=O,inactive,inactive,inactive,inactive,inactive,,,,,,inactive,inactive,inactive,inactive,,inactive,inactive,inactive,
Nc1ccc(S(=O)(=O)c2ccc(N)cc2)cc1,inactive,inactive,inactive,inactive,inactive,,,,,,inactive,inactive,inactive,inactive,,inactive,,,
OCCc1ccccc1,inactive,inactive,inactive,inactive,inactive,,,,,,inactive,inactive,inactive,inactive,,inactive,,,
CCOc1ccc(NC(=O)CC(C)O)cc1 (stereo unspecified),inactive,inactive,inactive,inactive,inactive,,,,,,inactive,inactive,inactive,inactive,,inactive,,,
Cc1noc(NS(=O)(=O)c2ccc(N)cc2)c1C,inactive,inactive,inactive,inactive,inactive,,,,,,inactive,inactive,inactive,inactive,inactive,inactive,,,inactive
COC(=O)[C@H](Cc1ccccc1)NC(=O)[C@@H](N)CC(=O)O (H-Asp-Phe-OMe),inactive,inactive,inactive,inactive,inactive,,,,,,inactive,inactive,inactive,inactive,,inactive,,,
O=C(c1ccccc1)C(O)c1ccccc1 (stereo unspecified),inactive and 38.9 µM (active),inactive,inactive,inactive,inactive,,,,,,inactive,inactive,inactive,inactive,inactive,inactive,,,
O=C(O)C(=O)O,inactive,inactive,inactive,inactive,inactive,,,,,,inactive,inactive,inactive,inactive,,inactive,,,
Cc1ccc(C)c(OCCCC(C)(C)C(=O)O)c1,inactive,inactive,inactive,inactive,inactive,,,,,,inactive,inactive,inactive,inactive,,inactive,,,
O=c1ccc2ccccc2o1,inactive,inactive,inactive,inactive,inactive,,,,,,inactive,inactive,inactive,inactive,inactive,inactive,,,inactive
O=C(O)CCC(=O)O,inactive,inactive,inactive,inactive,inactive,,,,,,inactive,inactive,inactive,inactive,inactive,inactive,inactive,inactive,inactive
CCCCCCCCCCCCCCCC(=O)O,inactive,inactive,inactive,inactive,inactive,,,,,,inactive,inactive,inactive,inactive,inactive,inactive,,,inactive
CC1(C)[C@@H]2CC[C@@]1(C)C(=O)C2,inactive,inactive,inactive,inactive,inactive,,,,,,inactive,inactive,inactive,inactive,inactive,inactive,inactive,inactive,inactive

Structure (SMILES),Potency [1],Potency [2],outcome [3],Potency [4],outcome [5],outcome [6],outcome [7],Potency [8],outcome [9],Potency [10],Potency [11],Potency [12],Potency [13],Potency [14],Potency [15],Potency [16],Potency [17],Potency [18],Potency [19]
CC(=O)NS(=O)(=O)c1ccc(N)cc1,inactive,inactive,inactive,inactive,inactive,,,,,,inactive,inactive,inactive,inactive,inactive,inactive,,,inactive
CCC1(c2ccccc2)C(=O)NCNC1=O,inactive,inactive,inactive,inactive,inactive,inactive,,,inactive,,inactive,inactive,inactive,inactive,inactive,inactive,,,inactive
CC(O)CN(CCN(CC(C)O)CC(C)O)CC(C)O (stereo unspecified),inactive,inactive,inactive,inactive,inactive,,,,,,inactive,inactive,inactive,inactive,inactive,inactive,,,inactive
Nc1ccc(S(=O)(=O)Nc2nccs2)cc1,19.6 µM (active) and inactive,inactive,inactive,inactive,inactive,,,,,,inactive,inactive,inactive,inactive,,inactive,inactive,inactive,
CCCCC(CC)COC(=O)/C=C/c1ccc(OC)cc1 (stereo unspecified),inactive,inactive,inactive,inactive,inactive,,,,,,inactive,inactive,inactive,inactive,inactive,inactive,inactive,inactive,inactive
O=S(=O)(O)c1ccc2cc(O)ccc2c1,inactive,inactive,inactive,inactive,inactive,,,,,,inactive,inactive,inactive,inactive,inactive,inactive,,,inactive
CC(O)CO (stereo unspecified),inactive,inactive,inactive,inactive,inactive,,,,,,inactive,inactive,inactive,inactive,,inactive,inactive,inactive,
O=C1CN(/N=C/c2ccc([N+](=O)[O-])o2)C(=O)N1,inactive,inactive,inactive,inactive,inactive,,,,,,30.5 µM (active) and 61.1 µM (active),inactive,27.2 µM (active) and 21.7 µM (active) and 13.3 µM (active),27.2 µM (active) and 21.7 µM (active) and 21.1 µM (active),inactive,54.3 µM (active),19.3 µM (active) and 24.3 µM (active) and 16.8 µM (active),inactive,inactive
CCCCC1C(=O)N(c2ccccc2)N(c2ccccc2)C1=O,inactive,inactive,inactive,inactive,inactive,inactive,,inactive,inactive,inactive,inactive,inactive,inactive,inactive,inactive,inactive,inactive,inactive,inactive
CC(O)C(=O)O (stereo unspecified),inactive,inactive,inactive,inactive,inactive,,,,,,inactive,inactive,inactive,inactive,inactive,inactive,,,inactive
O=C(O)CCCCCCCC(=O)O,inactive,inactive,inactive,inactive,inactive,inactive,,,inactive,,inactive,inactive,inactive,inactive,inactive,inactive,,,inactive
C1N2CN3CN1CN(C2)C3,inactive,inactive,inactive,inactive,inactive,,,,,,inactive,inactive,inactive,inactive,inactive,inactive,,,inactive
CNC[C@H](O)c1cccc(O)c1,inactive,inactive,inactive,inactive,inactive,inactive,inactive,inactive,inactive,,inactive,,inactive,inactive,inactive,inactive,,,inactive
NC(=O)c1ccccc1O,inactive,inactive,inactive,inactive,inactive,,,,,,inactive,inactive,inactive,inactive,,inactive,,,
CCCNC(=O)NS(=O)(=O)c1ccc(Cl)cc1,inactive,inactive,inactive,inactive,inactive,inactive,,,inactive,,inactive,inactive,inactive,inactive,,inactive,,,
Nc1ccc(C(=O)O)cc1,inactive,inactive,inactive,inactive,inactive,,,,,,inactive,inactive,inactive,inactive,inactive,inactive,,,inactive
CC(C)(Oc1ccc(C2CC2(Cl)Cl)cc1)C(=O)O (stereo unspecified),inactive,inactive,inactive,inactive,inactive,inactive,,,inactive,,inactive,inactive,inactive,inactive,inactive,inactive,,,inactive
